Screens (PubChem)
This is a sample that favours compounds with a hit; in the whole collection about 12% have one here.
ALDH1A1 inh: inhibitors of human aldehyde dehydrogenase 1A1. P00352. Purified ALDH1A1, NADH fluorescence, propionaldehyde substrate. Potency, µM (titrated, usually from 75.3 µM), most hits filed as inhibitors. hit rate 7.3% among 220,000; active = well fitted inhibition curve with a large enough effect, not every such curve was filed as active; inconclusive = small, poorly fitted or top-dose-only effect, or another doubt; inactive = no such curve, though single readings can be large or run the other way
PLK1 PBD inh: inhibitors of human PLK1 polo-box domain binding; P53350; Plk1 PBD binding of FITC phosphopeptide, fluorescence polarization; Potency, µM, most hits filed as inhibitors; hit rate 2.8% among 360,000; AID 720504; note: series mostly up to about 57 µM; nearly all actives have a fitted effect of over 65% in size
Target sequence (P53350 whole entry, looked up, the tested form may be a part): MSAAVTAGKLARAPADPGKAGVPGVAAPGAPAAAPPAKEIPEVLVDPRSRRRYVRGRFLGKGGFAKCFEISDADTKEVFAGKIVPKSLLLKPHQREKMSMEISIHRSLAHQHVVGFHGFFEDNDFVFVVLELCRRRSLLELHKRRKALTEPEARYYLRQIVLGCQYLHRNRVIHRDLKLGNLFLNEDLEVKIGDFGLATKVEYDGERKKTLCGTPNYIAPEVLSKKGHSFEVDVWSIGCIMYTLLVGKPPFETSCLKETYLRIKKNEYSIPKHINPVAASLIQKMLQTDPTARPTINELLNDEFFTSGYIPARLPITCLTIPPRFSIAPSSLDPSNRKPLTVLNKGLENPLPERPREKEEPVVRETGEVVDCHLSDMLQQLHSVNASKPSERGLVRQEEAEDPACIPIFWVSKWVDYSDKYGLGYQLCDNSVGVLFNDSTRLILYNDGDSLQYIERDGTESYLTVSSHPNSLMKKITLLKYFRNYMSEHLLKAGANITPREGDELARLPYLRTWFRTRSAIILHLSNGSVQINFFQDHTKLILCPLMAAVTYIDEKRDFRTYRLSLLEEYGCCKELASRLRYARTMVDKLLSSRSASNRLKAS
Sfp inh: Sfp phosphopantetheinyl transferase inhibition. Q9F4F7. Biochemical Sfp PPTase activity, qHTS. Potency, µM, actives largely listed as inhibitors. hit rate 3.5% among 310,000. AID 1490;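 note: the enzyme is Sfp with the accession as filed and its product quenches rhodamine fluorescence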
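Fluorescence-quenching assay: 15 nM Sfp-PPTase preincubated 15 min at room temperature with compound, then 5 uM rhodamine-CoA and 12.5 uM BHQ-2-labelled YbbR peptide added. Fluorescence (ex 525/em 598 nm) read at start and after 30 min; difference gives rate.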
VP16 counter: Gal4-VP16 reporter inhibition counter-screen. Drosophila S2 Gal4-VP16 UAS-luciferase, luminescence, 20 h. hit rate 3.5% among 310,000. Potency, µM (doses to about 53.6 µM), actives largely listed as inhibitors;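 note: Gal4-VP16 expression switched on by copper sulfate through the metallothionein promoter; nearly all actives have a fitted effect of over 50% in size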
RORgamma inh: blocks mouse ROR gamma transcriptional activity; P51450; Drosophila S2 Gal4-RORgamma UAS-luciferase reporter, 20 h; Potency, µM (doses to about 53.6 µM), most hits filed as inhibitors; hit rate 5.4% among 310,000; AID 2551; note: nearly all actives have a fitted effect of over 60% in size
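Compounds are pin-transferred onto Drosophila Schneider cells expressing a copper-inducible Gal4–ROR gamma transactivation domain fusion. After 1 hr, copper sulfate is added to 700 uM final; luciferase is read 20 hr later.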
A number is an active result; - = inactive; ? = inconclusive; . = no result given; [ ] = remark or other dose. Unless noted, calls come from the whole dose curve; as a rule, active = well fitted curve in the direction sought with a large enough effect; inconclusive = small, poorly fitted or top-dose-only effect, or another doubt; inactive = no such curve, though single readings can be large; an effect the other way counts as inactive or inconclusive.

SMILES	ALDH1A1 inh	PLK1 PBD inh	Sfp inh	VP16 counter	RORgamma inh
CC(=O)n1cc([C@H]2C=C(C(=O)N3CCN(Cc4ccccc4)CC3)O[C@@H](OCCCCO)C2)c2ccccc21	28.2µM	-	-	-	-
C/C=C\C=C/C(=O)Nc1cccc(C2=NOC3(C2)C[C@@H](C(N)=O)N(C(=O)/C=C/CC)C3)c1 (stereo partly drawn)	.	?	14µM	-	-
O=C(O)c1ccccc1N=Nc1ccc(O)cc1	.	29.9µM	.	.	.
O=C(Nc1nc2ccccc2n1CCN1CCOCC1)c1cn(-c2ccccc2)nc1-c1ccccc1	?	-	-	1.1µM	0.63µM
CC(C)CC1(C(=O)NCC2CC2)C=CCN1C(=O)c1ccccc1 (stereo not drawn)	25.1µM	.	-	?	-
C#CCSc1nc2[nH]ncc2c(=O)[nH]1	?	-	-	-	-
CCC(=O)OCCNc1cc(Sc2nc3ccccc3s2)c2nonc2c1[N+](=O)[O-]	8.91µM	1.89µM	3.98µM	4.47µM	-
O=[N+]([O-])c1cc(-c2nnc(-c3ccccc3)o2)ccc1Oc1ccc(Cl)cc1	-	-	-	-	-
O=C(CC1CCCCC1)N=C1SC2CS(=O)(=O)CC2N1c1ccccc1 (stereo not drawn)	.	27µM	-	-	-
COc1cccc(-n2c(C)nc3cc(C(=O)O)ccc32)c1	-	-	-	-	-
Cc1cc(C)n(-c2cc(N3CCN(C(=O)c4cccc(Br)c4)CC3)ccc2[N+](=O)[O-])n1	14.1µM	-	-	-	?
CCOC(=O)c1ccc(NC(=S)N2CCSC2c2ccc(Cl)cc2)cc1 (stereo not drawn)	-	-	-	?	14µM
Cc1ccc([C@H]2N[C@]3(CCCN(Cc4ccc(Br)cc4)C3=O)[C@H]3C(=O)N(C)C(=O)[C@@H]23)cc1	.	-	.	.	.
O=C1CC(c2cccc(F)c2)c2c(c3ccccc3[nH]c2=O)O1 (stereo not drawn)	?	-	6.3µM	-	-
C=CCNc1nc(-c2ccccc2)c(C(=O)OCC)cc1C#N	?	23.8µM	-	-	-
COc1c(Cl)cc(-c2noc(C)c2C(=O)NCc2ccccc2)cc1Cl	?	29.9µM	-	-	-
CCn1c(C)nc2cc(C(=O)N/N=C(\C)c3ccccc3O)ccc21	-	-	-	0.63µM	0.63µM
COc1ccc(CN(C)C(=O)CCl)cc1	0.5µM	-	-	?	?
COC(=O)[C@H](COC(C)(C)C)NC(=O)O[C@@H]1C(=O)c2cc(Br)ccc2O[C@H]1c1cccc(OC)c1	-	.	-	-	-
O=C1OCC/C1=C\NCCCN/C=C1\CCOC1=O	.	-	.	.	.
CCCCCC(C)N (stereo not drawn)	-	.	-	-	-
CCc1nc(NCCC(C)C)c2nnn(Cc3ccccc3)c2n1	.	-	-	-	?
N#Cc1cccc(C(=O)Nc2ccc(S(=O)(=O)Nc3nccs3)cc2)c1	.	-	.	.	.
CN(C)CC/C=C1\c2ccccc2COc2ccc(CC(=O)O)cc21	.	.	-	-	-[10 µM]
COC(C(=O)Nc1ccc(Cl)cc1C)c1ccccc1 (stereo not drawn)	-	-	-	-	-
SMILES	ALDH1A1 inh	PLK1 PBD inh	Sfp inh	VP16 counter	RORgamma inh
CN1CC[C@@]2(CCCN(C(=O)c3cccn3C)C2)C1	-	.	-	-	-
Fc1ccc(NC(=S)NCc2cccs2)cc1	-	-	-	28µM	11µM
S=c1[nH]c(-c2ccccc2)cn1/N=C/c1cccs1	?	-	?	?	?
COCCCn1c(=O)/c(=C\c2ccccc2OC(F)F)s/c1=C(/C#N)C(=O)N1CCOCC1	6.3µM	-	-	-	-
COc1ccc(S(=O)(=O)NCCc2c(C)nn(C)c2Oc2ccccc2)cc1	0.63µM	-	-	-	-
O=C(CN1CCOc2ccccc21)NCc1ccco1	11.2µM	-	?	-	-
CSc1ccccc1NC(=S)NC1CCCCC1	-	-	-	?	3.5µM
C1CSC2(N1)C1CC3CC2CC(C1)C31NCCS1 (stereo not drawn)	-	-	20µM	-	-
Cc1ccc(Cn2c(N3CCCCCC3)nc3c2c(=O)[nH]c(=O)n3C)cc1	1.58µM	-	-	-	-
CCCOc1ccc(N2C(=O)CC(N3CCC(c4nc5ccccc5o4)CC3)C2=O)cc1 (stereo not drawn)	-	.	-	-	-
O=C(CSc1nnnn1-c1ccccc1)CSc1nnnn1-c1ccccc1	3.2µM	-	-	-	-
CC(=O)COc1ccc2c(c1C)O/C(=C\c1ccco1)C2=O	.	-	?	-	10µM
Cc1ccccc1Nc1nc(N)nc(CN(C)c2ccccc2)n1	-	-	-	-	-
Cc1cccc(CNc2ncncc2-c2ccc(C(=O)N(C)C)cc2)c1	?	.	-	-	-
O=C(NCc1ccccc1)C1=C[C@@H](c2ccccc2)C[C@@H](OCc2ccc(CO)cc2)O1	31.6µM	-	-	-	-
CCN1C(=O)C(CC(=O)Nc2ccc(OC)cc2)N(CCCN2CCN(c3ccc(F)cc3)CC2)C1=S (stereo not drawn)	-	-	-	-	-
CCOC(=O)c1cnn(-c2ccccn2)c1N	-	-	-	-	-
Cc1cccc(C)c1N1C(=O)c2ccccc2NC(=O)C1C(=O)NCC(C)C (stereo not drawn)	.	-	.	.	.
COc1ccccc1N/C(N)=N/c1nc(CSc2ccc(C)cc2)cc(=O)[nH]1	-	?	-	7.9µM	-
CCOC(=O)Cc1csc(-n2sc3ccccc3c2=O)n1	3.5µM	3µM	6.3µM	?	11µM
CC(C)c1ccc(SCc2noc(C(=O)NCC3CCCO3)c2C(=O)O)cc1 (stereo not drawn)	?	-	100µM	-	-
O=C(NC(=S)Nc1nc(-c2cccc([N+](=O)[O-])c2)cs1)c1cc(Cl)ccc1Cl	28.2µM	-	-	-	?
Cc1csc(NC(=O)C2(C)CCN2C(=O)C(C)C)c1C#N (stereo not drawn)	.	-	.	.	.
CC(=O)NNC(=S)NC(=O)c1ccccc1	17.8µM	-	17.8µM	-	?
CN1CCN(c2ccc(-c3cccc(NC(=O)COc4ccccc4)c3)nn2)CC1	.	-	.	.	.
SMILES	ALDH1A1 inh	PLK1 PBD inh	Sfp inh	VP16 counter	RORgamma inh
CCCC(C(=O)NC1CCCCC1)N(Cc1ccco1)C(=O)CNS(=O)(=O)c1ccccc1 (stereo not drawn)	10µM	-	-	-	-
O=C1c2cccc3c(O)ccc(c23)C(=O)N1Cc1ccco1	12.6µM	4.74µM	7.08µM	-	-
CCCCNC(=O)COC(=O)CNC(=O)c1cc(Cl)cc([N+](=O)[O-])c1	-	-	-	-	-
O=C(Cc1ccccc1)NCc1ccncc1	?	-	-	?	6.3µM
COc1ccc(C(=O)CNc2ccccc2CO)cc1	14.1µM	-	-	-	-
Cc1ccc(O)c(N=Nc2nccs2)c1	.	-	.	.	.
O=C(NCc1ccccn1)c1ccc(NS(=O)(=O)c2cccc([N+](=O)[O-])c2)cc1	.	-	.	.	.
Cc1ccc(Nc2nc(-c3sc(NC(=O)c4cccc(Cl)c4)nc3C)cs2)cc1	15.8µM	.	-	-	?
